# Source: PubChem (Sanford-Burnham Center for Chemical Genomics)
# Pyk2 oligo antag = antagonists of Pyk2 self-association, primary screen, Q293 cells, FERM NanoBiT luminescence, HTS; Protein-tyrosine kinase 2-beta (Homo sapiens), Q14289; stronger effect = lower value; z-score (the deposit names both 25 µM and 10 µM); hit rate 0.83% among 99,000;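 active = Z-score of -3 or lower, scaled per plate to the spread of control and sample wells; inactive = z-score above -3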;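 note: negative z-score means lost luminescence so less FERM oligomerization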
# CYP2C19 activ = human CYP2C19 activators, primary screen, biochemical, luminescence; activation factor at 5 µM; recombinant CYP2C19, luciferin-H EGE luminescence; stronger effect = higher value; 0 = fully inhibited enzyme, 1 = untreated enzyme; 96,000 tested, under 10 active; AID 1025, 2008;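 active = activation factor of at least 2 at 5 µM in the primary screen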;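 note: 0 = wells with 2.5 mM tranylcypromine and 1 = vehicle-only wells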
# Target sequence (P33261 whole entry, looked up): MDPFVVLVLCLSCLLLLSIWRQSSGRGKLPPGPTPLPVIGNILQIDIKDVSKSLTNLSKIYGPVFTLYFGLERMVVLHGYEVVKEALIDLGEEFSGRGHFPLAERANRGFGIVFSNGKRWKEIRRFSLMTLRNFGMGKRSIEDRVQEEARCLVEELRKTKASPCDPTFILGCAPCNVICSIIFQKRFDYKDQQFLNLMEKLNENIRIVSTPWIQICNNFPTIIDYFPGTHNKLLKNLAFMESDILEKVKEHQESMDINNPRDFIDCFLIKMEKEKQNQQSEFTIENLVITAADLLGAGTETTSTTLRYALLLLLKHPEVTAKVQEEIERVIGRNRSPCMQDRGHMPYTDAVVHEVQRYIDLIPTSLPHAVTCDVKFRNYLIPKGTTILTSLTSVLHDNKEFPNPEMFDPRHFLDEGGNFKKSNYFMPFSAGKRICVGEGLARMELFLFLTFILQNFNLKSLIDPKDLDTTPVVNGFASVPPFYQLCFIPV
# CYP2C9 act = human CYP2C9 activators, primary screen, biochemical, luminescence; Cytochrome P450 2C9 (Homo sapiens), P11712; AID 1024, 2008; activation factor at 5 µM; recombinant CYP2C9, luciferin-H conversion; stronger effect = higher value; factor 1 = untreated enzyme, 0 = blocked; hit rate 1.4% among 96,000;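 active = activation factor of 2 or more for CYP2C9 at a 5 µM dose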;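 note: 0 = sulfaphenazole-blocked wells and 1 = vehicle-only wells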
# CYP2C19 inhib = blockers of cytochrome P450 2C19 activity – biochemical, luminescence, ADME assay, primary screen | P33261 | CYP2C19 Supersomes, luciferin-H EGE luminescence, 30 min | inhibition, % at 5 µM | hit rate 21% among 96,000 | AID 778, 2007;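 active = CYP2C19 inhibition above a set limit at 5 µM in the primary screen, cut at about 50% in these data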;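 note: plate controls were negative control wells for no effect and 2.5 mM tranylcypromine positive control for full effect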
# CYP2C9 inhib = blockers of cytochrome P450 2C9 activity – biochemical, luminescence, ADME assay, primary screen; AID 777, 2007; CYP2C9 Supersomes, luciferin-H conversion; P11712; hit rate 20% among 96,000; inhibition, % at 5 µM;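 active = blocking of liver enzyme CYP2C9 beyond about 50% at 5 µM, limit read from the data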
# The depositor's hits bear a star; . = no result given. A selection: hits, their analogues and other compounds. The true share with any hit is near 28%.
SMILES,Pyk2 oligo antag,CYP2C19 activ,CYP2C9 act,CYP2C19 inhib,CYP2C9 inhib
CCOC(=O)C1CC=C(Cl)CC1C(=O)Nc1nccs1 (stereo not drawn),-1.27,0.6,0.6,36.5,40.7
COC(=O)c1cc(Br)c(=O)n(Cc2ccc(OC)c(OC)c2)c1,-0.07,0.5,0.5,45.6,50.7*
COc1ccc(S(=O)(=O)n2ccc(-c3cnc(-c4ccccc4)s3)n2)cc1,-1.68,0.8,0.3,21.2,69.4*
Cc1ccc(S(=O)(=O)N2CCN(S(C)(=O)=O)C2c2ccccc2)cc1 (stereo not drawn),0.6,0.4,0.5,63.6*,45.8
CC(C)C(C(=O)Nc1ccc(S(=O)(=O)N2CCOCC2)cc1)N1C(=O)c2ccccc2C1=O (stereo not drawn),-0.11,1.1,0.9,-9.4,5.4
COC(=O)C1=C(C)NC(=O)NC1C1CC=CCC1 (stereo not drawn),0.51,1,1.1,3.6,-9.0
O=S(=O)(NCc1ccccn1)c1ccc2c(c1)OCCO2,1.15,0.2,1.4,83.3*,-41.5
C=C(C)CSc1nnc2n(Cc3ccccc3)c(=O)c3c4c(sc3n12)CCC4,0.51,0.7,1,34.9,-3.0
COc1ccc(COC(=O)NNC(=O)c2ccccc2Cl)cc1,-0.32,0.3,0.9,71.6*,12.4
Cc1nc2sccn2c1-c1csc(NCc2ccccc2)n1,0.46,0.1,0.4,89.6*,61.6*
CC(C)OC(=O)C1C(=O)CC(C)(O)C(C(=O)OC(C)C)C1c1cccc(O)c1 (stereo not drawn),-0.12,0.5,0.8,49.7,22.4
CCCN(CCC)C(=O)CC(c1ccccc1)c1cc(C)ccc1O (stereo not drawn),-1.51,0.7,0.5,25.3,52.8*
COc1ccc(C2(C(=O)NC3CCCCC3)CCOCC2)cc1OC,0.47,0.9,1,14.8,1.6
COC(=O)c1sccc1NC(=O)CN(C)NS(=O)(=O)c1ccc(F)cc1,0.26,0.8,0.1,16.7,91.3*
CCOC(=O)c1nc(Nc2ccc(C)cc2)c2ccccc2n1,-0.93,0.3,0.3,70.6*,66.0*
O=C(Nc1nc(=S)ss1)c1c(F)cccc1F,0.27,1,0.2,-1.9,79.7*
Cc1[nH]c2ccccc2c1Cc1nnc(SCc2ccccc2)o1,.,0.3,0.7,69.1*,26.9
CCOC(=O)C1=C(c2ccccc2)Nc2ncnn2C1c1cc(OC)ccc1OC (stereo not drawn),-1.81,0.7,0.6,33.0,38.6
CC(C)OC(=O)C1C(=O)CC(C)(O)C(C(=O)OC(C)C)C1c1ccc(F)cc1 (stereo not drawn),0.09,0.2,0.7,76.6*,25.9
Cc1cccc(N2CCN(C(=O)c3ccccc3NC(=O)C3CC=CCC3C(=O)O)CC2)c1 (stereo not drawn),-0.43,0.9,0.7,10.3,27.2
O=S(=O)(c1cccc2cccnc12)N(CCO)CCO,.,1.2,1.4,-17.1,-36.3
CN=c1sc2ccccc2n1CC(O)COc1ccccc1 (stereo not drawn),-0.3,0,0.3,96.1*,70.6*
COc1ccc(CCNC(=O)CN2C(=O)C3(OCCCO3)c3ccccc32)cc1OC,-0.75,0.4,0.8,58.8*,22.5
CCOC(=O)c1sc2nc(NC(=O)C3CC3)sc2c1C,.,0.5,0.7,52.7*,29.5
COc1ccc(N(CC(=O)Nc2ccc3c(c2)OCCO3)S(=O)(=O)c2cccnc2)cc1,.,0.8,0.5,25.0,48.5
SMILES,Pyk2 oligo antag,CYP2C19 activ,CYP2C9 act,CYP2C19 inhib,CYP2C9 inhib
COc1ccc(NCc2nnc(SCC(=O)c3ccc(OC)cc3)n2C)cc1,-0.39,0.8,0.9,19.0,11.8
CCOC(=O)c1oc2ccccc2c1NC(=O)c1ccc2c(c1)OCO2,-0.8,0.9,0.9,8.7,12.1
COc1ccc(CC(=O)N2CCN(C(=O)c3ccco3)CC2)cc1,-0.33,0.9,1,7.3,-0.5
COc1ccc(C2C(C(=O)Nc3ccccn3)=C(C)Nc3ncnn32)c(OC)c1 (stereo not drawn),.,1,0.6,-2.2,38.4
CCOc1ccc(C(=O)NCc2cccs2)cc1,0.01,0.3,0.7,66.9*,29.2
O=C(c1noc2c1CCCC2)N1CCOCC1,-0.38,0.9,0.7,10.1,26.6
CCN(CC)S(=O)(=O)c1ccc2c(c1)c(=O)c(C(=O)NCCCN(C)c1ccccc1)cn2C,-0.65,0.9,0.4,10.5,57.1*
COc1nc(OC)nc(N2CCC(C(=O)NCc3cccs3)CC2)n1,0.14,0.8,1.4,23.7,-44.6
C=C1C2(C(=O)NCc3ccco3)CCC(C2)C1(C)C (stereo not drawn),0.03,0.7,0.9,27.4,14.0
Cc1ccc2c(c1)N(CCC(=O)NCc1ccco1)C(=O)CO2,-0.32,0.6,1.1,38.0,-12.6
Cc1ccc(N(CC(=O)NCc2ccncc2)S(C)(=O)=O)cc1Cl,-0.33,0,0.1,98.7*,88.9*
COCCOC(=O)C1=C(C)NC(=O)NC1c1cccs1 (stereo not drawn),-1.15,0.8,1.1,16.2,-13.1
N#Cc1c(NC(=O)CSc2nnc(-c3ccccc3O)n2-c2ccccc2)sc2c1CCCC2,-0.46,0.3,0.3,74.1*,67.2*
CC(=O)Nc1nonc1NC(=O)CSc1nc2ccccc2o1,2.8,0.5,0.6,53.4*,36.5
CCOC(=O)c1cccc(NC(=O)CSc2nnnn2CC)c1,1.16,0.4,0.2,55.3*,83.4*
Fc1ccc(-c2nc3ccncc3[nH]2)cc1,-0.47,0.5,0.4,47.3,62.0*
CN(CC(=O)N1CCCc2c1c(=O)oc1ccc(O)cc21)Cc1ccccc1,-0.45,0,0.3,96.1*,66.7*
O=C(O)C1C2C=CC(O2)C1C(=O)NCc1ccccc1Br (stereo not drawn),-0.37,0.9,0.8,6.7,18.5
CCN(CC)C(=O)c1cc2sc3ccccc3c2s1,-0.78,0.7,2.4*,27.1,-135.6
O=C(c1ccccc1)c1ccc2nc[nH]c2c1,-0.8,0.4,0.6,57.1*,39.7
COc1cc(C2c3c(n[nH]c3C)C(=O)N2c2ccc(C)cc2)ccc1O (stereo not drawn),-1.03,0.6,0.6,38.1,43.7
Cc1ccc(Sc2ncccc2COC(=O)Nc2ccccc2)cc1,-1.26,0.8,0.4,21.1,55.4*
CCc1nc(N2CCN(Cc3ccc4c(c3)OCO4)CC2)c2oc3ccccc3c2n1,-1.03,0.7,0.5,32.0,51.4*
Cc1ccc(C(=O)NC(N2CCCC2)C(Cl)(Cl)Cl)cc1 (stereo not drawn),0.17,0.3,0.9,69.0*,12.5
CCN(CC)c1ccc(C2C(C(=O)OC(C)C)C(=O)CC(C)(O)C2C(=O)OC(C)C)cc1 (stereo not drawn),-0.57,0.8,0.9,21.4,6.1
SMILES,Pyk2 oligo antag,CYP2C19 activ,CYP2C9 act,CYP2C19 inhib,CYP2C9 inhib
COCCCNC(=O)C1CCCN(C(=O)Nc2ccc(OC)cc2)C1 (stereo not drawn),-0.34,1.1,0.9,-7.3,8.5
COCCN(CC(=O)NC1CCCCC1)C(=O)c1csnn1,-0.72,1.1,1.1,-8.3,-10.1
COC(=O)C(NC(=O)c1ccccc1)(Nc1cc(C)cc(C)n1)C(F)(F)F (stereo not drawn),0.49,.,.,.,.
Cc1nn(C)c(C(=O)Nc2ccc(Cn3cccn3)cc2)c1[N+](=O)[O-],0.31,0.8,0.6,18.1,39.6
CCCN(CCC)C1=N/C(=C\c2ccco2)C(=O)N1c1ccccc1,1.06,0.4,0.3,64.0*,71.0*
O=C(Cc1ccccc1)Nc1c2c(nn1-c1cccc(Cl)c1)CS(=O)(=O)C2,0.09,0.4,0.8,55.1*,24.2
